According to PubChem BioAssay (Tox21):
Records with an inconclusive call do not appear. Calls of active or inactive are those of the source. Unless noted, calls come from the whole dose curve.

How the values were obtained:
[1] = Nuclear factor erythroid 2-related factor 2/antioxidant responsive element (Nrf2/ARE) small molecule agonists: qHTS cell viability counter screen in human keratinocytes (AID 1919968; active = well fitted curve in the direction sought with a large enough effect in the repeat runs; an effect the other way counts as inactive or inconclusive; note: nearly all actives have a fitted effect of over 55% in size)
Summary of the method: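 Measured as CellTiter-Fluor fluorescence, this readout tracks cytotoxicity in the same wells as the ARE-luciferase screen. HaCaT reporter cells (1,500/well) received compounds after a 5 h pre-incubation and were exposed for 23 h.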

[2] = Nuclear factor erythroid 2-related factor 2/antioxidant responsive element (Nrf2/ARE) small molecule agonists: luciferase reporter gene qHTS assay in human keratinocytes (AID 1919969); note: nearly all actives have a fitted effect of over 35% in size; note: potency is the fitted concentration of half-maximal effect
[3] = target: Gonadotropin-releasing hormone receptor (Homo sapiens) (UniProt P30968); assay: Human gonadotropin-releasing hormone receptor (GnRHR) small molecule agonists, calcium flux assay in GnRHR-HEK293 cells (AID 1920063); note: nearly all actives have a fitted effect of over 35% in size
Sequence of Gonadotropin-releasing hormone receptor (Homo sapiens) (P30968 whole entry, looked up): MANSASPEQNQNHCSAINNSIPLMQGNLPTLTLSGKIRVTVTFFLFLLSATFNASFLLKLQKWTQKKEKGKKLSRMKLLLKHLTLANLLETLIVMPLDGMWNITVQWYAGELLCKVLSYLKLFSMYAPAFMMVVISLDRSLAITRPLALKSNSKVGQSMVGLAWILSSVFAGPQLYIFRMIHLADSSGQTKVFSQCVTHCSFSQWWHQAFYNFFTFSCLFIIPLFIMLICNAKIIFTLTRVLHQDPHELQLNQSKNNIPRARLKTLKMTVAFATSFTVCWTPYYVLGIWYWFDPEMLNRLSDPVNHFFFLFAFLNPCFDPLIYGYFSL
Summary of the method: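 Fluorescence kinetics (480 nm excitation, 540 nm emission; 3 min, 1 s steps) report calcium mobilisation in human GnRHR-HEK293 cells in agonist mode. Dye incubation: 1 h, 37 C.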

[4] = G protein-coupled receptor (GPCR) small molecule agonists, calcium flux assay: HEK293 wild type cell line counter screen (AID 1920065)
Summary of the method: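 Readout: fluorescence at 480 nm excitation/540 nm emission, sampled at 1 s intervals for 3 min. Cells had been cultured 18 h, then dye-loaded 1 h at 37 C before compound or ATP addition.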

[5] = p53 small molecule agonists, cell-based qHTS assay with human liver microsomes (AID 1963577);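 note: p53 response element beta-lactamase reporter cells with liver microsomes plus NADPH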
Summary of the method: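 In this qHTS, p53 response-element beta-lactamase cells receive test compound together with a microsome/NADPH activating system (0.5 mg/mL final each) and are incubated 16 h at 37 C before LiveBLAzer fluorescence detection.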

[6] = p53 small molecule agonists, cell-based qHTS assay with human liver microsomes: qHTS cell viability counter screen (AID 1963579); note: nearly all actives have a fitted effect of over 45% in size
Summary of the method: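 Metabolically activated exposure: compounds, human liver microsomes and NADPH (0.5 mg/mL final apiece) were added to p53RE-bla cells seeded 5 h earlier, left 16 h at 37 C, and then assessed for viability by CellTiter-Glo luminescence.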

[7] = p53 small molecule agonists, cell-based qHTS assay with rat liver microsomes: qHTS cell viability counter screen (AID 1963580); note: nearly all actives have a fitted effect of over 45% in size
Summary of the method: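 HCT-116 p53RE-bla, 4,000 cells/well, 5 h pre-incubation; cpd + rat liver microsomes 0.5 mg/mL + NADPH 0.5 mg/mL (final); 16 h, 37 C; CellTiter-Glo, 30 min RT; luminescence.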

[8] = p53 small molecule agonists, cell-based qHTS assay: qHTS cell viability counter screen (AID 1963581); note: nearly all actives have a fitted effect of over 45% in size
Summary of the method: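 In the same plates used for the p53 bla reporter, HCT-116 cells given compounds for 16 h at 37 C received CellTiter-Glo; luminescence was recorded 30 min later at room temperature.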

[9] = p53 small molecule agonists, cell-based qHTS assay (AID 1963582; active = well fitted activation curve with a large enough effect in the signal ratio in the repeat runs, not every such curve was filed as active; the % refers to the signal ratio)
Summary of the method: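 Compounds are pin-transferred in DMSO onto p53RE-bla cells and incubated 16 h at 37 C. The B/G FRET beta-lactamase substrate is then applied for 2 h at RT and fluorescence recorded.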

[10] = target: Muscarinic acetylcholine receptor M1 (Homo sapiens) (UniProt P11229); assay: Cholinergic receptor muscarinic 1 (CHRM1) small molecule agonists, cell-based qHTS assay (AID 1963589); note: nearly all actives have a fitted effect of over 35% in size
Sequence of Muscarinic acetylcholine receptor M1 (Homo sapiens) (P11229 whole entry, looked up): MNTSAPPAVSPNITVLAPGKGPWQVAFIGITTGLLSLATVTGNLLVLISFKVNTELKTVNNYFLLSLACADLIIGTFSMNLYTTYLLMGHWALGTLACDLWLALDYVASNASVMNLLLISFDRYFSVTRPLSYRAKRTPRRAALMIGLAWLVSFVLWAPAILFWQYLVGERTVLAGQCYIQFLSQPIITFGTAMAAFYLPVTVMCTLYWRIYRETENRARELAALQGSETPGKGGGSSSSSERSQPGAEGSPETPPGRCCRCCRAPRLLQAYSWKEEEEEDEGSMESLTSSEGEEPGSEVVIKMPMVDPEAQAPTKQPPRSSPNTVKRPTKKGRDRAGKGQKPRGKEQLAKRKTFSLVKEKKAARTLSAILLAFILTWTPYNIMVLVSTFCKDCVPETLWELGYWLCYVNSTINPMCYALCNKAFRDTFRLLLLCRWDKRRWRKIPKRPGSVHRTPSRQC
Summary of the method: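 Each compound was tested at 15 concentrations across three independent runs on dye-loaded CHO cells stably expressing human CHRM1, reading intracellular calcium fluorescence kinetically at 1 sec intervals.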

[11] = cAMP Responsive Elements (CRE) small molecule agonists, cell-based qHTS assay (AID 1963590)
Summary of the method: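 Cell line: CRE-bla HEK 293T; medium DMEM/10% dialyzed FBS/0.1 mM NEAA/1 mM pyruvate/25 mM HEPES; 3 h compound exposure; beta-lactamase FRET readout after 2 h substrate loading at RT.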

[12] = cAMP Responsive Elements (CRE) small molecule antagonists, cell-based qHTS assay (AID 1963591; active = well fitted inhibition curve with a large enough effect in the signal ratio in the repeat runs, not every such curve was filed as active; the % refers to the signal ratio)
Summary of the method: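 Inhibition of NKH477-driven (0.25 uM final) CRE-beta-lactamase signal in HEK293T cells, 3 h compound exposure at 37 °C, detected by FRET substrate fluorescence.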

[13] = target: Beta-2 adrenergic receptor (Homo sapiens) (UniProt P07550); assay: Adrenergic beta2 receptor (ADRB2) small molecule antagonists, cell-based qHTS assay (AID 1963592); note: series mostly up to about 92 µM; nearly all actives have a fitted effect of over 50% in size
Sequence of Beta-2 adrenergic receptor (Homo sapiens) (P07550 whole entry, looked up): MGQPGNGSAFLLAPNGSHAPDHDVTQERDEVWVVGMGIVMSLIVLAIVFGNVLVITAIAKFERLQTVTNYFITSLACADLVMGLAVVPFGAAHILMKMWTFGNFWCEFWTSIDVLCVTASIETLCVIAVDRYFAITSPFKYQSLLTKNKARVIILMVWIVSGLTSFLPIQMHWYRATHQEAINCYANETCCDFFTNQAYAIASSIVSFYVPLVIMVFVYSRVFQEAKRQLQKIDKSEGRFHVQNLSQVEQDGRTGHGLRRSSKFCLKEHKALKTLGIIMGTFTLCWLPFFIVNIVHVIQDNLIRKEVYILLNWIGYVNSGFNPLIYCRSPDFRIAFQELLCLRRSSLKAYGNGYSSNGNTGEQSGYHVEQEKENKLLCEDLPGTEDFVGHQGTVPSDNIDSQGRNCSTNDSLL
Summary of the method: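 Cells (CHO, stable ADRB2 overexpression) incubated 18-20hr at 37C; compounds added from DMSO; agonist mix (1nM isoproterenol, 100uM IBMX, 25uM Ro-20-1724) added; 0.5hr RT; d2-cAMP and anti-cAMP-cryptate added; 1hr RT; 665/615 nm read.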

[14] = target: D(2) dopamine receptor (Homo sapiens) (UniProt P14416); assay: Dopamine D2 receptor (DRD2) small molecule agonists, cell-based qHTS assay (AID 1963594); note: nearly all actives have a fitted effect of over 35% in size
Sequence of D(2) dopamine receptor (Homo sapiens) (P14416 whole entry, looked up): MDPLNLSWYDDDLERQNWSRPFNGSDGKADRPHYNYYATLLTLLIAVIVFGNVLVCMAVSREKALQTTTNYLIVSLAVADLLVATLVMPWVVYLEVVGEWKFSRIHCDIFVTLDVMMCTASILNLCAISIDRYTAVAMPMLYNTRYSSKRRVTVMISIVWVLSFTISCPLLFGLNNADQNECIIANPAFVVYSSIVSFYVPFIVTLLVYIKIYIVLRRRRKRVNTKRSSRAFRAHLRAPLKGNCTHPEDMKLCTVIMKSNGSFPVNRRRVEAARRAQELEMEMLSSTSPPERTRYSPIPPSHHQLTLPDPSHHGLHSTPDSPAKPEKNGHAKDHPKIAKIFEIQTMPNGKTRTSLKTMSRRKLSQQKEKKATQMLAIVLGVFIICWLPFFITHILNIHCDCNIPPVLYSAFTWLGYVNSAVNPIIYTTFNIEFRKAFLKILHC
Summary of the method: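 cAMP accumulation in DRD2-HEK293 cells measured by HTRF after 1 h detection; compounds added 10 min before NKH477 (200nM […]) forskolin-analogue stimulation, 30 min at room temperature, with Ro20-1724 present at 0.1 mM final.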

[15] = target: D(2) dopamine receptor (Homo sapiens) (UniProt P14416); assay: Dopamine D2 receptor (DRD2) small molecule antagonists, cell-based qHTS assay (AID 1963595; active = well fitted inhibition curve with a large enough effect in the signal ratio in the repeat runs, with a control signal flat; the % refers to the signal ratio)
Summary of the method: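 In this cell-based antagonist screen, compounds act for 10 min at room temperature before a 30 min challenge with 12 nM quinpirole and 200 nM NKH477. cAMP is quantified by HTRF competition in DRD2-HEK293 cells containing 0.1 mM Ro20-1724.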

[16] = target: KiSS-1 receptor (Homo sapiens) (UniProt Q969F8); assay: Human kisspeptin (KISS1R) small molecule agonists, calcium flux assay in KISS1R-HEK293 cells (AID 1920064; active = well fitted curve in the direction sought with a large enough effect in the repeat runs; an effect the other way counts as inactive or inconclusive)
Sequence of KiSS-1 receptor (Homo sapiens) (Q969F8 whole entry, looked up): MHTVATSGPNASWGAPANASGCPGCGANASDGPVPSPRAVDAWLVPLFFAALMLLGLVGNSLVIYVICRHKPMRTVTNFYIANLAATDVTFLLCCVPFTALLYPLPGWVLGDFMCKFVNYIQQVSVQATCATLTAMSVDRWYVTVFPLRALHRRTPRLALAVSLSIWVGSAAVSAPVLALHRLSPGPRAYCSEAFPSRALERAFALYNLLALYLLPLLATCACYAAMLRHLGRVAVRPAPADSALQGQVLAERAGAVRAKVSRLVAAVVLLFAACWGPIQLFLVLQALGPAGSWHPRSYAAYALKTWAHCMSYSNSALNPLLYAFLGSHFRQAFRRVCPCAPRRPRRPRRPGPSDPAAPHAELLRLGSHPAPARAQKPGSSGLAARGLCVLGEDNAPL
Summary of the method: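 Measures KISS1R agonism through calcium-sensitive dye fluorescence in stably transfected HEK293 cells, read for 3 min after pin-tool compound delivery; 15-point titrations in triplicate.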

[17] = p53 small molecule agonists, cell-based qHTS assay with rat liver microsomes (AID 1963578)
Summary of the method: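 Agonist mode in p53RE-bla reporter cells, with compounds co-incubated 16 h at 37 C alongside 0.5 mg/mL rat liver microsomes and 0.5 mg/mL NADPH (final), followed by a 2 h LiveBLAzer detection step.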

[18] = target: 5-hydroxytryptamine receptor 2A (Homo sapiens) (UniProt P28223); assay: 5-hydroxytryptamine receptor 2A (HTR2A) small molecule antagonists, cell-based qHTS assay (AID 1963586); note: nearly all actives have a fitted effect of over 45% in size
Sequence of 5-hydroxytryptamine receptor 2A (Homo sapiens) (P28223 whole entry, looked up): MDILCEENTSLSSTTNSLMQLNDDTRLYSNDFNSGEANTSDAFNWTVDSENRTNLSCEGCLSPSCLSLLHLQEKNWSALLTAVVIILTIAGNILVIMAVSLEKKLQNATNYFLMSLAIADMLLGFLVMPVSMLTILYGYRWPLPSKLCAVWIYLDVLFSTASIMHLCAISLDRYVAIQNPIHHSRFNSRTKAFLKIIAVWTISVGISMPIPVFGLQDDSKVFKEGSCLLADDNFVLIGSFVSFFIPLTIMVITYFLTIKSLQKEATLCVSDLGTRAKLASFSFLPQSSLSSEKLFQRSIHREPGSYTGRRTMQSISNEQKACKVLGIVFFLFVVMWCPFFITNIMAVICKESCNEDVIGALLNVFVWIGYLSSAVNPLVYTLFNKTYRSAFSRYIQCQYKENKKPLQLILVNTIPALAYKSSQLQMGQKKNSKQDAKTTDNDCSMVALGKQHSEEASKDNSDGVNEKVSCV
Summary of the method: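 Antagonist-mode intracellular calcium assay: DOI (4 nM) added after 5 min compound pre-incubation at room temperature to dye-loaded HTR2A-CHO cells. Fluorescence followed for 3 min, sampled every second.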

[19] = target: 5-hydroxytryptamine receptor 2A (Homo sapiens) (UniProt P28223); assay: 5-hydroxytryptamine receptor 2A (HTR2A) small molecule agonists, cell-based qHTS assay (AID 1963587); note: nearly all actives have a fitted effect of over 30% in size
Summary of the method: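 Kinetic calcium-flux fluorescence (2 min, 1 sec intervals) after compound addition in agonist mode. HTR2A-CHO cells were cultured 18 h, then dye-loaded 1 h at 37 C.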

[20] = target: Muscarinic acetylcholine receptor M1 (Homo sapiens) (UniProt P11229); assay: Cholinergic receptor muscarinic 1 (CHRM1) small molecule antagonists, cell-based qHTS assay (AID 1963588); note: nearly all actives have a fitted effect of over 40% in size
Summary of the method: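 CHRM1-CHO calcium-flux assay, antagonist mode. Cells were seeded 18 h, dye-loaded 1 h at 37 C and given compound for 5 min at RT, then acetylcholine was added at 50nM. FDSS fluorescence was read 3 min; 15 concentrations, three runs.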
% is set by controls: 0 for no effect and ±100 for the full control effect.

ONc1ccccc1
active: Potency [2] 60.5 µM
inactive: Potency [1] | Potency [3] | outcome [4] | Potency [5] | Potency [6] | Potency [7] | Potency [8] | Potency [9] | Potency [10] | Potency [11] | Potency [12] | Potency [13] | Potency [14] | Potency [15]

CC(C)(O)c1ccc(CNC(=O)c2cccnc2Oc2ccc3nonc3c2)cc1
inactive: Potency [1] | Potency [2] | outcome [16] | outcome [4] | Potency [5] | Potency [17] | Potency [6] | Potency [7] | Potency [8] | Potency [9] | Potency [18] | Potency [19] | Potency [20] | Potency [10] | Potency [13] | Potency [15]

CC(=O)OCC(=O)[C@@]1(O)CC[C@H]2[C@@H]3CCC4=CC(=O)C=C[C@]4(C)[C@@]3(F)[C@@H](O)C[C@@]21C
inactive: Potency [1] | Potency [2] | outcome [16] | outcome [4] | Potency [5] | Potency [17] | Potency [6] | Potency [7] | Potency [8] | Potency [9] | Potency [18] | Potency [19] | Potency [20] | Potency [10] | Potency [11] | Potency [12] | Potency [14] | Potency [15]

O=C(CCCl)NCCc1ccccc1
inactive: Potency [1] | Potency [2] | Potency [3] | outcome [4] | Potency [17] | Potency [6] | Potency [7] | Potency [8] | Potency [9] | Potency [18] | Potency [19] | Potency [20] | Potency [10] | Potency [12] | Potency [13] | Potency [15]

CCCCCCCC/C=C/C(=O)O
inactive: Potency [1] | Potency [2] | outcome [16] | outcome [4] | Potency [5] | Potency [17] | Potency [6] | Potency [7] | Potency [8] | Potency [9] | Potency [18] | Potency [19] | Potency [20] | Potency [10] | Potency [12] | Potency [13] | Potency [14] | Potency [15]

C/C=C/C(=O)CC
inactive: activity change, negative = cytotoxicity [1] -0.853% [at 19 µM] | activity change [3] 1.75% [at 11.8 µM, hits give high values] | activation [4] 0.719% [at 11.8 µM] | activation [5] -15.9% [at 13.5 µM] | activation [17] -0.406% [at 13.6 µM] | activity change, negative = cytotoxicity [8] 7.07% [at 13.5 µM] | activation [9] -2.81% [at 13.5 µM] | activity, negative = inhibition [18] 10.6% [at 12.7 µM] | activation [19] -1.41% [at 15.9 µM] | activity, negative = inhibition [20] 37.8% [at 12.6 µM] | activation [10] 0.129% [at 15.8 µM] | activation [11] -0.284% [at 19 µM] | activity change, negative = inhibition [12] 1.47% [at 18.9 µM] | activity change, negative = inhibition [13] 3.38% [at 19 µM] | activity change, negative = inhibition [15] 0.284% [at 18.9 µM]
active: Potency [2] 10.5 µM
